# FUS suppressor = qHTS for Suppressors of FUS Proteinopathy: Primary screen using FUS-linked yeast assay; S. cerevisiae FUS-expressing, growth rescue, OD600, 24 h; Potency, µM (top dose mostly 76.6 µM), actives largely listed as activators; hit rate 0.24% among 390,000;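 note: plate controls were DMSO vehicle for no effect and reference control for full effect; nearly all actives have a fitted effect of over 55% in size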
#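 Yeast FUS proteinopathy model; galactose-induced FUS (2%), starting OD 0.005. Cpds in dilution series, 24hr, 30C, 99% humidity. Abs 600 nm growth. Pos ctrl CP55940 (top 92uM final); neg ctrl DMSO.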
# Abeta rescue = qHTS for compounds that reverse cellular toxicity of Amyloid beta (A-beta) peptide in yeast: Primary Screen | AID 1347071, 2019 | yeast expressing A-beta42, growth rescue, OD600, 48 h; response scale: 0% DMSO, 100% iron-clioquinol control | Potency, µM (top dose mostly 46.1 µM), usual class: activators | hit rate 0.063% among 410,000; note: nearly all actives have a fitted effect of over 55% in size
#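 Growth rescue measured by 600 nm absorbance after 48 h yeast culture at 30 C with compound. Values normalized between DMSO and an equimolar ferric chloride plus clioquinol control.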
# TSG101-PTAP inh = qHTS Assay for Iinhibitors of HIV-1 Budding by Blocking the Interaction of PTAP/TSG101; Fluorescence polarization, FITC-PTAP peptide / Tsg101 binding; Potency, µM (series often up to 115 µM), without a hit: top-dose activity change, negative = inhibition, actives largely listed as inhibitors; AID 493005, 2010; 340,000 tested, under 10 active; active = well fitted inhibition curve with a large enough effect in the main read-out, with a control signal flat, not every such curve was filed as active; inconclusive = small, poorly fitted or top-dose-only effect, or effect the other way, or a change in a side signal; inactive = no such curve, though single readings can be large or run the other way; note: % of control where 0% means no effect
# Target sequence (Q99816 whole entry, looked up): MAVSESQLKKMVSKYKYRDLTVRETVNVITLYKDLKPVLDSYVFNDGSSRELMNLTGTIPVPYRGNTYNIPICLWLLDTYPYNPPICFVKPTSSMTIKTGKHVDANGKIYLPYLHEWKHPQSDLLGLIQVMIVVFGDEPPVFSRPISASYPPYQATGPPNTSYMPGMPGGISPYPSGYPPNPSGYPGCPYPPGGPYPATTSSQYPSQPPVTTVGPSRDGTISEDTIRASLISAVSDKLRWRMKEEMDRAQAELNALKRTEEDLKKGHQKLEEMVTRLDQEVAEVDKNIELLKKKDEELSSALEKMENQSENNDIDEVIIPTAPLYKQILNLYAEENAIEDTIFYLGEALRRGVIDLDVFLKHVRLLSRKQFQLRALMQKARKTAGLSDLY
#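 Fluorescence polarization binding of Tsg101 binding domain (10 uM final) to FITC-labeled PTAP peptide (50 nM final) in HEPES pH 7.5 buffer with NaCl, Tween 20, EDTA, TCEP. Compounds added before peptide; binding 20 min at RT.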
# TDP43 rescue = qHTS of TDP-43 Inhibitors; TDP-43 expressing yeast growth rescue, BacTiter-Glo, 24 h; Potency, µM (doses to about 46.1 µM), inactives show at the highest dose growth rescue (activation), actives largely listed as activators; hit rate 1.8% among 410,000; note: % of control where 0% means no effect; nearly all actives have a fitted effect of over 50% in size
#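 In this qHTS, compounds that restore growth of yeast expressing TDP-43 appear as activators. Cells (OD600=0.02, galactose medium, raffinose-pregrown) are incubated with compound 24 hr at 30 deg C and growth is quantified by BacTiter-Glo.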
# aSyn rescue = qHTS of alpha-syn Inhibitors; Yeast expressing alpha-synuclein, growth rescue, BacTiter-Glo, 24 h; Potency, µM (highest dose often 46.1 µM), for inactives: at the highest dose growth rescue (activation), actives largely listed as activators; hit rate 0.14% among 370,000; note: % of control where 0% means no effect; nearly all actives have a fitted effect of over 65% in size
#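 Galactose-induced alpha-syn yeast (OD600=0.02, raffinose-pregrown) + pinned cpd, 24 hr, 30 deg C; growth by BacTiter-Glo luminescence. Growth restoration scores as activation.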
# * marks the source's active call; other numbers are inactive results; i = inactive; u = inconclusive; x = no result given; ! = a repeat was not active; [ ] = another dose, or the depositor's remark. An excerpt weighted towards active compounds, which were near 2.1% of everything screened. Unless noted, calls come from the whole dose curve; as a rule, active = well fitted curve in the direction sought with a large enough effect; inconclusive = small, poorly fitted or top-dose-only effect, or another doubt; inactive = no such curve, though single readings can be large; an effect the other way counts as inactive or inconclusive. Potency is the fitted concentration of half-maximal effect.
SMILES,FUS suppressor,Abeta rescue,TSG101-PTAP inh,TDP43 rescue,aSyn rescue
CC(=O)c1ccc2c(c1)C1C(Cl)C(Sc3ccccc3[N+](=O)[O-])CC1C(c1ccccc1)N2 (stereo unspecified),39.8µM*,i,-3.8%,-3.7%,-8.3%
Cc1cc(C(=O)OCC(=O)Nc2ccc(F)cc2)c(C)n1C1CC1,x,i,-1.2%,35.5µM*,28.7%
O=C1/C(=C/c2cccc([N+](=O)[O-])c2)N2CCC1CC2,i,i,-5.8%,-10.5%,5.6%
CCOC(=O)CCCc1cc[c]([Sb](=[O])([OH])[OH])cc1,x,x,x,x,2.9%
C=CCn1c(O)c(C(CC)=NCCC2=CCCCC2)c(=O)[nH]c1=O,i,i,-9.4%,17.8µM*,x
Cc1ccccc1-n1c(-c2ccc([N+](=O)[O-])cc2)nc2ccccc2c1=O,i,i,-0.2%,u,20µM*
COC(=O)C1=C(c2ccc(Cl)c(C(F)(F)F)c2)C[C@@H]2CC[C@H]1N2C(=O)NCCOc1ccccc1,22.4µM*,i,-4.4%,22.4µM*,1.5%
O=c1c2ccccc2nc(-c2ccc([N+](=O)[O-])cc2)n1-c1ccccc1,i,i,-3.7%,0.0%,-1.1%
O=C1/C(=C/c2cc([N+](=O)[O-])ccc2Cl)N2CCC1CC2,i,i,-5.8%,17.8µM*,3.8%
Cc1ccc(S(=O)(=O)N(C)C[C@H]2Oc3ncc(Br)cc3C(=O)N([C@H](C)CO)C[C@@H]2C)cc1,u,i,x,0.0%,u
Cc1c(C(c2ccccc2Cl)c2c(O)c3ccccc3oc2=O)c(=O)n(-c2ccccc2)n1C (stereo unspecified),i,i,-2.7%,7.94µM*,10.6%
Cc1ccc(S(=O)(=O)N(C)C[C@@H]2Oc3ncc(Br)cc3C(=O)N([C@H](C)CO)C[C@@H]2C)cc1,i,i,x,6.1%,8.0%
CCN1C[C@@]2(COC)C3[C@@H](OC)C4[C@@H]1C3([C@@H]1C[C@]3(O)[C@H](OC(=O)c5ccccc5)[C@@H]1[C@]4(OC(C)=O)[C@@H](O)[C@@H]3OC)[C@H](OC)C[C@H]2O,x,x,x,x,7.8%
Nc1ccc(Cl)cc1C(=O)c1ccccc1Cl,i,i,0.7%,20µM*,u
N#CC1c2ccccc2C=CN1C(=O)c1ccc(N(CCCl)CCCl)cc1 (stereo unspecified),i,i,x,1.5%,7.94µM*
CN(Cc1cccc(-c2ccncc2)c1)C(=O)Oc1ccccc1Cl,i,i,x,27.5%,-4.6%
Cc1ccccc1-n1c(/C=C/c2ccc(N(C)C)cc2)nc2ccccc2c1=O,i,i,x,u,-4.6%
S=C1Nc2ccccc2Sc2ccccc21,i,i,-2.0%,u,20.6%
Cc1c(C(c2ccc(F)cc2)c2c(O)c3ccccc3oc2=O)c(=O)n(-c2ccccc2)n1C (stereo unspecified),u,u,3.4%,u,3.9%
N#CCC[C@@H]1CC[C@]2(CCCN(Cc3ccccn3)C2)O1,i,x,x,x,x
COC(=O)C1=C(c2ccc(OC(F)(F)F)cc2)C[C@@H]2CC[C@H]1N2C(=O)NCCOc1ccccc1,u,i,x,u,2.9%
COC(=O)C1=C(c2cc3ccccc3s2)C[C@@H]2CC[C@H]1N2C(=O)NCc1ccccc1,i,i,-9.6%,u,2.0%
COC(=O)C1=C(c2cc3ccccc3s2)C[C@@H]2CC[C@H]1N2C(=O)NCc1ccc(F)cc1,u,i,u,10µM*,u
O=C(C(=O)N1CC=C(c2ccccc2)CC1)c1c[nH]c2ccccc12,i,i,-2.4%,15.8µM*,u
CC1=CC(=O)OC2CC3OC4C[C@@H](C)C5OC6CC7O[C@]8(C)C/C=C\C9OC%10CC%11OC(CC(C)C%12OCCO%12)CC(O)[C@]%11(C)OC%10CC9OC8C[C@]7(C)O[C@]6(C)CCC5OC4C[C@]3(C)OC12 (stereo partly specified),10µM*,i,0.0%,7.9%,-8.6%
SMILES,FUS suppressor,Abeta rescue,TSG101-PTAP inh,TDP43 rescue,aSyn rescue
c1ccc2c(c1)CSc1ccccc1N2,i,i,-1.2%,20µM*,-5.3%
C=C(CC1CC(O)[C@]2(C)OC3CC4OC5C[C@]6(C)O[C@]7(C)CCC8OC9C[C@]%10(C)OC%11C(C)=CC(=O)OC%11CC%10OC9C[C@@H](C)C8OC7CC6O[C@]5(C)C/C=C\C4OC3CC2O1)C(=O)O (stereo partly specified),u,i,1.1%,u,8.1%
COC(=O)C1=C(c2ccc(Cl)c(C(F)(F)F)c2)C[C@@H]2CC[C@H]1N2C(=O)NCCO,i,i,0.7%,-1.2%,2.8%
COc1cc(O)c(C(=O)O)c(-c2cc(O)c(O)cc2C)c1,i,u,-6.7%,17.3%,14.1µM*
COC(=O)C1=C(c2ccc3ccccc3c2)C[C@@H]2CC[C@H]1N2C(=O)NCc1ccco1,i,i,-4.1%,37.5%,22.6%
CC(=O)Nc1ccc(OC(=O)N2CCN(/[N+]([O-])=N/Oc3ccc([N+](=O)[O-])cc3[N+](=O)[O-])CC2)cc1,x,x,x,x,-29.4%
CSc1ccccc1NC(=O)CN(C)CC(=O)c1[nH]c(C)c(C(C)=O)c1C,i,i,0.1%,u,-2.2%
COC(=O)C1=C(c2ccc(Cl)c(C(F)(F)F)c2)C[C@@H]2CC[C@H]1N2C(=O)NCc1ccco1,i,i,x,22.4µM*,1.4%
Cc1nc2cc(OC(=O)N(C)Cc3cccc(-c4ccncc4)c3)ccc2s1,i,i,x,10µM*,1.9%
COc1ccc(C(c2c(O)c3ccccc3oc2=O)c2c(C)n(C)n(-c3ccccc3)c2=O)cc1 (stereo unspecified),i,i,-0.3%,22.4µM*!,-0.6%
Cc1cc(C(=O)OCC(=O)Nc2cccc(F)c2)c(C)n1C1CC1,u,i,-3.8%,u,10.2%
CC1(O)CCN2C(=O)CCc3cccc1c32 (stereo unspecified),i,i,-3.4%,12.6µM*,-6.8%[1.84 µM]
Cc1ccccc1-n1c(/C=C/c2c(C)[nH]c3ccccc23)nc2ccccc2c1=O,i,i,x,15.8µM*,x
Cc1ccccc1-c1nn2c(=O)cc(CN3CCN(C(=O)COc4ccccc4Cl)CC3)nc2s1,i,i,x,u,x
COC(=O)C1=C(c2ccc(OC(F)(F)F)cc2)C[C@@H]2CC[C@H]1N2C(=O)NCCOc1ccccc1Cl,u,i,-7.9%,28.2µM*,10.3%
